C diff HTS: inhibitors of Clostridium difficile growth; Clostridium difficile clinical isolate growth, OD600, 24 h; active compounds read low; growth activity, negative = inhibition, % at 16 µg/mL (by protocol); hit rate 0.25% among 86,000;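 active = mean growth activity at or below -80% and every replicate also at or below -80%; inconclusive = mean at or below -80% but some replicate above -80%; inactive = mean growth activity above -80%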
T cruzi growth-1: blocks T. cruzi growth in NIH3T3 culture | T. cruzi beta-gal in NIH3T3, GalScreen luminescence, 90 h | inhibition, % at 8.34 µM | hit rate 5.9% among 77,000 | AID 624255;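 active = mean inhibition above about 93%, with at least 55% of replicates each passing it, limit read from the data, passing the limit was not always enough; inconclusive = only one of those two conditions holds; inactive = neither condition holds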
T cruzi growth-2: Trypanosoma cruzi proliferation inhibition; shares compounds with T cruzi growth-1; T. cruzi beta-gal in NIH3T3, GalScreen luminescence, 90 h; inhibition, % at 8.35 µM; hit rate 72% among 5,600;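 active = mean replicate inhibition above about 95% and at least 55% of replicates individually reaching it, limit read from the data; inconclusive = only one of the two criteria is met; inactive = neither criterion is met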
T cruzi growth-3: inhibitors of T. cruzi proliferation | shares compounds with T cruzi growth-1 | T. cruzi beta-gal in NIH3T3, GalScreen luminescence, 90 h | hit rate 21% among 5,600 | inhibition, % at 2.09 µM;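 active = mean inhibition above about 95%, with at least 55% of replicates also reaching it, limit read from the data; inconclusive = meets just one of the two conditions; inactive = meets neither condition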
3T3 cytotox: NIH/3T3 (mouse) viability loss | NIH/3T3 viability, CellTiter-Glo ATP luminescence, 90 h | hit rate 14% among 5,600 | shares compounds with T cruzi growth-1 | AID 651742 | cytotoxicity (signal decrease), % at 8.35 µM;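 active = mean signal decrease across replicates above about 35% based on untreated-well scatter, with enough replicates individually passing, limit read from the data; inconclusive = no rule stated though some were filed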
3T3 cytotox 2: kills mouse NIH/3T3 fibroblasts; hit rate 56% among 5,600; NIH/3T3 viability, CellTiter-Glo ATP luminescence, 90 h; shares compounds with T cruzi growth-1; AID 651744; inhibition, % at 24.9 µM;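 active = mean loss of cell viability signal at or above a set limit, and enough replicates individually reaching it; inconclusive = meets only the mean limit or only the replicate share; inactive = meets neither condition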
Numbers stand for hits; 0 = inactive; ? = inconclusive; - = no result shown; ! = not active in a repeat. The full list was thinned out, with hits kept by preference.

SMILES	C diff HTS	T cruzi growth-1	T cruzi growth-2	T cruzi growth-3	3T3 cytotox	3T3 cytotox 2
C[C@@H]1CN([C@@H](C)CO)S(=O)(=O)c2ccc(-c3cccnc3)cc2O[C@H]1CN(C)C(=O)NC1CCCC1	0	-	-	-	-	-
CCCC(=O)Nc1ccc2c(c1)C(=O)N(C)C[C@@H](OC)[C@@H](C)CN(Cc1ccccc1)[C@@H](C)CO2	0	0	-	-	-	-
C[C@H](CO)N1C[C@H](C)[C@@H](CN(C)Cc2ccncc2)Oc2ccc(NC(=O)CCC(F)(F)F)cc2C1=O	0	0	-	-	-	-
C[C@H]1CN([C@@H](C)CO)C(=O)c2cccc(NC(=O)Nc3ccccc3)c2O[C@@H]1CN(C)Cc1ccc(C(F)(F)F)cc1	0	0	-	-	-	-
COc1ccc(C#Cc2ccc3c(c2)[C@H]2[C@H](CCN2C(=O)c2ccccc2F)[C@H](CO)N3)cc1	0	?	106	99	43	62
O=C(NCC1CC1)[C@@H]1[C@@H](CO)[C@@H]2Cn3c(ccc(C4=CCCC4)c3=O)[C@@H]2N1Cc1ccccc1F	0	0	-	-	-	-
O=C(c1cccc(F)c1)N1CCCCN2[C@H](CO)[C@H](c3ccc(-c4ccccc4)cc3)[C@H]2C1	0	103.5	108.7	0	0	87.7
COc1ccc(S(=O)(=O)N(C)C[C@@H]2Oc3ccc(NC(=O)Cn4cnnn4)cc3C(=O)N([C@@H](C)CO)C[C@H]2C)cc1	0	0	-	-	-	-
C[C@H]1CN([C@@H](C)CO)C(=O)c2cc(C#CC3CC3)cnc2O[C@@H]1CN(C)C(=O)Cc1ccccn1	-	0	-	-	-	-
COc1ccc2c3c(n(C)c2c1)[C@@H](CO)N(CC1CCCCC1)CC31CN(C(C)=O)C1	0	-	-	-	-	-
C[C@@H]1CN([C@H](C)CO)S(=O)(=O)c2ccc(Br)cc2O[C@H]1CN(C)C(=O)C1CCCCC1	0	100!	0	0	0	48
C[C@@H]1CN([C@H](C)CO)C(=O)c2cc(C#CCc3ccccc3)cnc2O[C@H]1CN(C)Cc1cccc(F)c1	-	0	-	-	-	-
C[C@H]1CN([C@@H](C)CO)C(=O)c2cc(C#Cc3ccccc3F)cnc2O[C@H]1CN(C)C(=O)C1CCCCC1	0	-	-	-	-	-
COc1ccc(CN(C)C[C@@H]2Oc3ccc(NS(=O)(=O)c4ccc(C)cc4)cc3CC(=O)N([C@@H](C)CO)C[C@H]2C)cc1	0	-	-	-	-	-
O=C(c1cccc(F)c1)N1CC[C@@H]2[C@H]1c1cc(C#Cc3cccc(F)c3)ccc1N[C@@H]2CO	0	102.9	104.2	0	0	106.0
O=C(C[C@H]1CC[C@H]2[C@@H](COC[C@@H](O)CN2C(=O)Nc2cccc(F)c2)O1)NCc1ccccc1Cl	0	-	-	-	-	-
Cc1ccc(S(=O)(=O)N(C)C[C@@H]2OCCCC[C@H](C)Oc3ccc(NC(=O)Nc4ccc(F)cc4)cc3C(=O)N([C@H](C)CO)C[C@@H]2C)cc1	-	109	97	107	0	41
C[C@H](CO)N1C[C@H](C)[C@H](CN(C)C)Oc2cc(C#Cc3ccc(F)cc3)ccc2S1(=O)=O	0	0	-	-	-	-
COc1ccc2c3c([nH]c2c1)[C@@H](CO)N(C(=O)C1CCC1)CC31CN(C(=O)NC(C)C)C1	0	-	-	-	-	-
Cc1noc(C)c1NC(=O)N(C)C[C@@H]1OCCCC[C@@H](C)Oc2ccc(NC(=O)Nc3ccc(C(F)(F)F)cc3)cc2C(=O)N([C@@H](C)CO)C[C@H]1C	0	0	-	-	-	-
C[C@@H]1CN([C@@H](C)CO)S(=O)(=O)c2ccc(C#CC(C)(C)O)cc2O[C@@H]1CN(C)Cc1ccc(-c2ccccc2)cc1	0	121	0	115	0	103
COc1ccc(CN(C)C[C@H]2Oc3ccc(NC(=O)Nc4cccc5ccccc45)cc3CC(=O)N([C@H](C)CO)C[C@H]2C)cc1	0	0	-	-	-	-
CCCNC(=O)[C@@H]1[C@@H](CO)[C@@H]2Cn3c(cccc3=O)[C@H]1N2CCC(F)(F)F	0	94	?	0	0	0
CO[C@@H]1CN(C)C(=O)c2ccc(NC(=O)c3cc(C)on3)cc2OC[C@@H](C)N(CC2CC2)C[C@@H]1C	-	0	-	-	-	-
C[C@@H]1CCCCO[C@H](CN(C)Cc2ccccc2)[C@H](C)CN([C@@H](C)CO)C(=O)c2cc(NC(=O)c3ccncc3)ccc2O1	0	0	-	-	-	-
SMILES	C diff HTS	T cruzi growth-1	T cruzi growth-2	T cruzi growth-3	3T3 cytotox	3T3 cytotox 2
COc1ccc(-c2ccc([C@H]3[C@H](C#N)N(C(=O)c4cccc(F)c4)[C@H]3CO)cc2)cc1	0	105.7	100.9	111.4	0	0
COc1ccccc1C#Cc1ccc2c(c1)O[C@@H](CN(C)Cc1cccnc1)[C@H](C)CN([C@H](C)CO)S2(=O)=O	0	-	-	-	-	-
Cc1ccc(S(=O)(=O)N(C)C[C@H]2Oc3cc(C4=CCCC4)ccc3S(=O)(=O)N([C@@H](C)CO)C[C@H]2C)cc1	0	-	-	-	-	-
C[C@H]1CN([C@@H](C)CO)C(=O)c2cccc(NS(C)(=O)=O)c2O[C@H]1CN(C)Cc1ccc(Cl)c(Cl)c1	0	0	-	-	-	-
C[C@H](CO)N1C[C@H](C)[C@H](CN(C)C(=O)Nc2ccc(C(F)(F)F)cc2)OCCCC[C@H](C)Oc2ccc(NC(=O)Nc3ccc4c(c3)OCO4)cc2C1=O	0	111	100	109	0	0
CCCC(=O)Nc1ccc2c(c1)OC[C@H](C)N(S(=O)(=O)c1cn(C)cn1)C[C@H](C)[C@@H](OC)CN(C)C2=O	0	-	-	-	-	-
COc1ccc(S(=O)(=O)N2CCCCN3[C@H](C2)[C@@H](c2ccc(C#CC(C)C)cc2)[C@@H]3CO)cc1	0	105	102	112	0	97
O=C(C[C@H]1CC[C@@H]2[C@H](COC[C@H](O)CN2C(=O)Nc2ccc(F)cc2)O1)NCCCN1CCOCC1	0	0	-	-	-	-
O=C(NCC1CC1)[C@@H]1[C@@H](CO)[C@@H]2Cn3c(ccc(-c4cccnc4)c3=O)[C@@H]2N1Cc1cocn1	0	0	-	-	-	-
COc1ccc(NC(=O)Nc2ccc3c(c2)CC(=O)N([C@@H](C)CO)C[C@@H](C)[C@@H](CN(C)CC2CCCCC2)O3)cc1	0	0	-	-	-	-
CC(C)CC#Cc1ccc([C@H]2[C@H]3CN(C(=O)c4ccccn4)CC(=O)N3[C@H]2CO)cc1	0	-	-	-	-	-
C[C@@H]1CCCCO[C@@H](CN(C)C(=O)Nc2ccc3c(c2)OCO3)[C@@H](C)CN([C@@H](C)CO)C(=O)c2cc(NC(=O)Cc3ccccc3)ccc2O1	0	0	-	-	-	-
CCNC(=O)C[C@@H]1C=C[C@@H](NC(=O)C2CCC2)[C@H](CO)O1	0	-	-	-	-	-
CCCNC(=O)N[C@H]1CC[C@H](CC(=O)NC2CCCCC2)O[C@@H]1CO	0	-	-	-	-	-
CN1CCN(C(=O)C[C@@H]2CC[C@H]3[C@@H](COc4ccc(NC(=O)C5CCC5)cc4C(=O)N3C)O2)CC1	0	-	-	-	-	-
CCCN(C)C[C@@H]1OCCCC[C@@H](C)Oc2ccc(NC(=O)C3CCCCC3)cc2C(=O)N([C@@H](C)CO)C[C@@H]1C	0	0	-	-	-	-
CO[C@@H]1CN(C)C(=O)c2cc(NC(=O)Nc3cccc(F)c3)ccc2OC[C@@H](C)NC[C@@H]1C	-	0	-	-	-	-
Cc1ccc(S(=O)(=O)N(C)C[C@H]2OCCCC[C@H](C)Oc3ccc(NC(=O)Nc4ccc(F)cc4)cc3C(=O)N([C@@H](C)CO)C[C@H]2C)cc1	-	0	-	-	-	-
